{
  "source": "PubChem BioAssay (NCI)",
  "note": "About 83,000 compounds went through this panel and 20% of them were active in at least one assay; those are over-represented in the sample as a whole.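 Cells were grown in 96-well plates and exposed to the test compound at a single concentration for 48 hours; results are reported as percent growth, with values below 10 considered active.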 Active and inactive are the calls of the source.",
  "data": [
    {"tested_on": "A498 renal", "test": "NCI-60 one-dose screen, 48 h (100 = growth as untreated, 0 = no growth, -100 = all killed)", "settings": "10 µM unless noted", "description": "Growth inhibition of the A498 human tumor cell line is measured as a screen for anti-cancer activity. Cells are grown in 96 well plates and exposed to the test compound for 48 hours. Compounds are tested at a single concentration, which is 10^-5 M for most compounds. The reported endpoint is percent growth (GI% or GIPRCNT), where numbers from 0 - 100% represent growth inhibition, and numbers from -100% - 0 represent cell death. For example, a value of 40 represents 60% growth inhibition. A value of 0 means no net growth occurred over the course of the experiment. A value of -40 indicates 40% of cells at the beginning of the experiment died by the end of the experiment. A value of -100 means all cells are dead at the end of the experiment.\nNCI-60 Human Tumor Cell Lines Screen was performed using the standard one-dose NCI protocol, which is described in more detail at https://dtp.cancer.gov/discovery_development/nci-60/default.htm.\nCompounds with GIPRCNT values below 10 were considered active. Activity score was based on GIPRCNT using the following formula: […]\nScore is 0 for GIPRCNT values of 100 or above, 50 for GIPRCNT values of 0, and 100 for GIPRCNT values of -100.", "values": [
      {"smiles": "N[C@@H]1CCC[C@H]1NCCCCN1C(=O)c2cccc3cc([N+](=O)[O-])cc(c23)C1=O", "growth": "52.8% (inactive)"},
      {"smiles": "Cc1ccc(S(=O)(=O)c2nc(-c3ccccc3)oc2SCC(N)=O)cc1", "growth": "80.3% (inactive)"},
      {"smiles": "O=c1cc(CP(=O)(O)O)c2cc(O)c(-c3ccccc3)cc2o1", "growth": "109% (inactive)"},
      {"smiles": "CN(C)CCC(=O)C1CC1", "growth": "106% (inactive)"},
      {"smiles": "CN(C)c1ccc(CNCCO)cc1", "growth": "111% (inactive)"},
      {"smiles": "COC12C=C/C(=C(/C(=O)OCc3cncnc3)C(=O)CCCCCCCCC3(OC)C=C/C(=C(/C(=O)OCc4cncnc4)C(=O)CCCCCCCC1)O3)O2", "growth": "-94.1% (active)"},
      {"smiles": "C=CC(=O)Nc1cccc(Oc2nccc(Nc3nnc(-c4ccc(Br)cc4)s3)n2)c1", "growth": "101% (inactive)"},
      {"smiles": "COc1cccc(-c2cn3nc(-c4cn(C)c5ccccc45)sc3n2)c1", "growth": "87.5% (inactive)"},
      {"smiles": "COc1cc2ncnc(Nc3ccc(F)c(Cl)c3)c2cc1OCC(=O)N1CCOCC1", "growth": "66.2% (inactive)"},
      {"smiles": "Cc1cccc(-c2nc(C(C)C)sc2-c2ccnc(NCCCNS(=O)(=O)c3ccc(Cl)cc3)c2)c1", "growth": "79% (inactive)"},
      {"smiles": "O=c1ccc2ccc(OCCN3CCCCC3)cc2o1", "growth": "85% (inactive)"},
      {"smiles": "COc1cc2c(c(OC)c1OC)C(=O)CC(c1cccc(C(=O)Nc3ccc(C#N)cc3)c1)O2", "note": "(stereo not given)", "growth": "72.1% (inactive)"},
      {"smiles": "O=C(NCCCCCCNC(=O)OCc1ccc2c(Cl)cc(Cl)c(O)c2n1)OCc1ccc2c(Cl)cc(Cl)c(O)c2n1", "growth": "34.9% (inactive)"},
      {"smiles": "OC1(c2ccccc2)c2ccccc2N(c2ccccc2)c2ccc(Cl)cc21", "note": "(stereo not given)", "growth": "-62.6% (active)"},
      {"smiles": "CCCCCc1ccc(S(=O)(=O)Nc2cc(-c3csc(NC(C)=O)n3)ccc2N2CCN(C)CC2)cc1", "growth": "66.2% (inactive)"},
      {"smiles": "CCOc1ccc(NC(=O)Nc2ccc(OCC)cc2)cc1", "growth": "104% (inactive)"},
      {"smiles": "CSc1nc(-c2ccco2)c(C#N)c(=O)n1C", "growth": "103% (inactive)"},
      {"smiles": "COc1ccc(C2C3=C(COC3=O)N(CCO)c3cc4c(cc32)OCO4)cc1OC", "note": "(stereo not given)", "growth": "79% (inactive)"},
      {"smiles": "CC1(C)CC[C@]23CC[C@]4(C)[C@H](CC[C@@H]5[C@@]6(C)CCNCC(C)(C)[C@@H]6CC[C@]54C)[C@H]2[C@H]1OC3", "growth": "117% (inactive)"},
      {"smiles": "Nc1nc(N)c2c(n1)NC(c1cccc(Nc3ccnc4cc(C(F)(F)F)ccc34)c1)CC(c1ccc3c(c1)OCO3)=N2", "note": "(stereo not given)", "growth": "87.9% (inactive)"},
      {"smiles": "O=c1cc(C(F)(F)F)c2cc(-c3cc4ccccc4c(=O)o3)c(O)cc2o1", "growth": "72% (inactive)"},
      {"smiles": "COc1ccc(C2[C@@H](Cl)C(=O)N2c2cc(OC)c(OC)c(OC)c2)cc1Cl", "note": "(stereo not given in full)", "growth": "-6% (active)"},
      {"smiles": "O=C(/C=C/c1ccco1)Nc1ncc(Cc2cc(Cl)ccc2Cl)s1", "growth": "10.3% (inactive)"},
      {"smiles": "CC(C)(C)CC(C)(C)Nc1c(-c2c(O)c3ccccc3oc2=O)nc2sc3ccccc3n12", "growth": "69.6% (inactive)"},
      {"smiles": "COc1ccc2c(O)c(/C=C3\\N=Nc4ncccc43)oc2c1C[C@@H]1CCNC[C@H]1F", "growth": "-32.1% (active)"},
      {"smiles": "[N-]=[N+]=NCC1OC(n2cnc3c(NC(=O)Nc4ccccc4)ncnc32)C2OC(=O)CC12", "note": "(stereo not given)", "growth": "100% (inactive)"},
      {"smiles": "Nc1c(C(=O)Nc2cccc3ncccc23)sc2nc3c(cc12)CN(Cc1ccccc1)CC3", "growth": "72.1% (inactive)"},
      {"smiles": "CN1c2ccccc2S(=O)(=O)n2c(SCC(=O)Nc3nc4ccc(F)cc4s3)nnc21", "growth": "119% (inactive)"},
      {"smiles": "COc1ccc(/C=C2\\CN(C(=O)C(Cl)Cl)C/C(=C\\c3ccc(OC)c(OC)c3)C2=O)cc1OC", "growth": "-48.2% (active)"},
      {"smiles": "c1cc(OCCN2CCCCCC2)ccc1CNc1ccc2nc(CCC3CCCCC3)[nH]c2c1", "growth": "62.5% (inactive)"},
      {"smiles": "CCOC(=O)/C=C1\\S/C(=N\\Nc2cc(=O)[nH]c3ccc(Br)cc23)N(c2ccccc2)C1=O", "growth": "95.6% (inactive)"},
      {"smiles": "Cc1nc([P+](c2ccccc2)(c2ccccc2)c2ccccc2)c(N2CCCCC2)o1", "growth": "34.6% (inactive)"},
      {"smiles": "CCN(CC)CCCNc1cc(OC)c(OC)c2cccnc12", "growth": "81.8% (inactive)"},
      {"smiles": "C=CCn1cc(-c2nc3ccccc3s2)c2cc(-c3ccc4c5c(cccc35)C(=O)N(CCO)C4=O)ccc21", "growth": "113% (inactive)"},
      {"smiles": "COC1C(O)CC(OC2CC(OC3CC(O[C@@H]4C(=O)c5c(cc6cc(OC7CC(OC8CC(O)C(O)C(C)O8)C(O)C(C)O7)c(C)c(O)c6c5O)CC4[C@H](OC)C(=O)O)OC(C)C3O)OC(C)C2O)OC1C", "note": "(stereo not given in full)", "growth": "-15.2% (active)"},
      {"smiles": "Fc1ccc(/C=C/[C@@H]2C[C@@H](F)CCO2)cc1", "growth": "109% (inactive)"},
      {"smiles": "O=C(CCCCCCCC(=O)N1CCCCC1)N1CCCCC1", "growth": "94.2% (inactive)"},
      {"smiles": "C=C(C)[C@@H]1CC[C@]2(COC3CCCCO3)CC[C@]3(C)[C@H](CC[C@@H]4[C@@]5(C)C=C(C=O)C(=O)C(C)(C)[C@@H]5CC[C@]43C)[C@@H]12", "note": "(stereo not given in full)", "growth": "-95% (active)"},
      {"smiles": "CN1CCOCCN(C)Cc2ccc3ccc(cc3c2)CN(C)CCOCCN(C)Cc2ccc3ccc(cc3c2)C1", "growth": "79.1% (inactive)"},
      {"smiles": "COc1cc([C@@H](CCO)C[C@H](C)c2ccc3ccccc3c2)cc(OC)c1OC", "growth": "25.3% (inactive)"}
    ]}
  ]
}
